In all, about 320,000 compounds went through this assay and about 22,000 (6.9%) were called active. Where a call stands in place of a potency, no number is given. Inconclusive results (about 27%) are left out. This excerpt belongs to a sample that is enriched for actives. A number with no mark means an inactive call. Calls follow the shape of the dose curve; as a rule, active = well fitted inhibition curve with a large enough effect; inconclusive = small, poorly fitted or top-dose-only effect, or another doubt; inactive = no such curve, though single readings can be large or run the other way.
Assay: Primary qHTS for delayed death inhibitors of the malarial parasite plastid, 96 hour incubation
Conditions: P. falciparum luciferase reporter growth; series mostly up to 28.7 µM
Outline: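 Two parasite generations (96 h, 37 C, 5% CO2) of compound exposure in infected erythrocytes (0.05% parasitemia, 2% hematocrit). Luciferase-reporter P. falciparum; decreased luminescence indicates inhibited growth, aimed at apicoplast-acting delayed death.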
Potency is read from the fitted curve at half-maximal effect.

SMILES | Potency | activity change, negative = inhibition
Cc1ccc(C(=O)NC2CCN(C(=O)Nc3ccccc3Cl)CC2)cc1 | inactive | –
CCc1ccccc1NC(=O)CSc1nnc(CCNC(=O)OC(C)(C)C)o1 | inactive | –
COc1ccccc1C(=O)Nc1ccnn1C1CCN(Cc2cnn(C)c2)CC1 | inactive | –
COc1ccc(CNC(=O)CNC(=O)c2sc3ccccc3c2Cl)cc1OC | inactive | –
CC(=O)c1ccc(N2CCN(CC(O)c3ccccc3)CC2)cc1 (stereo not given) | inactive | –
O=C(COc1ccc(Cl)cc1)NCCC1=CCCCC1 | inactive | –
Cn1cncc1COC(=O)c1ccc(Cl)cc1 | inactive | –
COc1cccc(-n2c(=S)sc3c(=O)n(-c4ccccc4C)c(SCC(=O)O)nc32)c1 | inactive | –
CC(C)(C)NC(=O)C(=O)NCc1ccncc1 | 3.29 µM (active) | –
COc1ccc2oc(=O)c(C(=O)NCc3ccccn3)cc2c1 | inactive | –
COCCN(Cc1ccccc1)C(=O)Cc1ccc(S(=O)(=O)N2CCOCC2)s1 | 9.28 µM (active) | –
CCCCCCCCCCCCN1C(=O)CSC1c1cccnc1 (stereo not given) | 1.65 µM (active) | –
COc1ccccc1Cn1c(=S)[nH]c2cc(C(=O)N3CCN(C)CC3)ccc2c1=O | inactive | –
Cc1ccc(Cc2cnc(NC(=O)/C(C#N)=C/c3ccc(-c4cccc([N+](=O)[O-])c4)o3)s2)cc1 | inactive | –
Cc1[nH]n(-c2cccc(Cl)c2)c(=O)c1-c1ccc(Cl)cc1 | 0.415 µM (active) | –
CSc1cccc(NC(=O)CN2C(=O)COc3ccc(S(=O)(=O)N4CCOCC4)cc32)c1 | inactive | –
CCCC(C)c1nnc(NC(=O)C2CC(=O)N(c3ccc(OCC)cc3)C2)s1 (stereo not given) | inactive | –
CCOc1ccc(NC(=O)CN(C)C(=O)CCSc2ccc(F)cc2)cc1OCC | inactive | –
CCc1ccnc(NC(=O)Nc2ccc(OCc3ccccc3)cc2)c1 | inactive | –
COc1ccc(CCNS(=O)(=O)c2ccc(C(=O)NCc3ccco3)cc2)cc1OC | – | 11.4% [at 5.75 µM]
CC(=O)NS(=O)(=O)c1ccc(N/C(N)=N/c2nc(C)cc(C)n2)cc1 | inactive | –
Cc1cccc(OCCNC(=O)CSc2ccc(C(F)(F)F)cc2[N+](=O)[O-])c1 | inactive | –
Cc1ccc(NC(=S)N2CCCC(c3ccccc3)=N2)cc1 | inactive | –
COc1ccc(COC(=O)c2ccc(Cl)c(S(=O)(=O)N3CCOCC3)c2)cc1F | 14.7 µM (active) | –
CC(=O)Oc1ccc2c(c1)C(=O)c1ccccc1C2=O | inactive | –
Cc1nonc1C1CCCN1C(=O)c1cc(COc2cccc(C(F)(F)F)c2)on1 (stereo not given) | inactive | –
CCOc1cc(C2C(C(=O)OC(C)C)=C(C)NC3=C2C(=O)CCC3)cc([N+](=O)[O-])c1O (stereo not given) | inactive | –

SMILES | Potency | activity change, negative = inhibition
C/C(=N\N(C)C)c1ccc(OCCOc2ccc([N+](=O)[O-])cc2)cc1 | inactive | –
CC(=O)Cn1cnc2c(cnn2-c2ccccc2)c1=O | inactive | –
CC(OC(=O)/C=C/c1ccccc1)C(=O)NC1CCCCC1C (stereo not given) | inactive | –
COC(=O)c1cc2c(N)c(C(=O)c3ccc(Cl)cc3)sc2nc1C(OC)OC | inactive | –
CCN1CCN(Cc2nc3c(c(=O)n(C)c(=O)n3C)n2CC(=O)c2ccccc2)CC1 | inactive | –
Cc1ccc(NC(=O)CN2C(=O)NC(C)(c3ccc(Cl)cc3)C2=O)c(Br)c1 (stereo not given) | inactive | –
O=C(N[C@@H](Cc1c[nH]c2ccccc12)C(=O)O)OCC1c2ccccc2-c2ccccc21 | inactive | –
Cc1cccc(CCNC(=O)Cn2ncc3c([nH]c4ccc(C)cc43)c2=O)c1 | inactive | –
Cc1ccc2nc(/C(C#N)=C\c3ccc(OC(=O)c4cccs4)cc3)[nH]c2c1 | 9.28 µM (active) | –
CCc1nc2ccccc2c(C(=O)NCc2ccc(OC)cc2)c1C | inactive | –
COc1ccc(CCN(C(=O)COc2ccccc2)c2nc(-c3ccccc3)cs2)cc1OC | 11.7 µM (active) | –
O=C(N/N=C/c1cc2c(cc1Br)OCO2)C1COc2ccccc2O1 (stereo not given) | 7.38 µM (active) | –
CCC(=O)Nc1ccc2nn(-c3ccc(F)cc3)nc2c1 | inactive | –
N#Cc1ccc(/C=C2\CCn3c2nc2cc(C(=O)O)ccc2c3=O)cc1 | inactive | –
O=C(COC(=O)c1cc(=O)[nH]c2ccccc12)NCc1cccc(Cl)c1 | inactive | –
Cc1cc(C)c(NC(=O)c2oc3ccccc3c2COc2ccccc2)c(C)c1 | 5.22 µM (active) | –
Cc1cc(OCCN2CCCC2)cc(C(C)C)c1 | 10.4 µM (active) | –
COc1cccc(CN(C)CC(=O)Nc2sc3c(c2C#N)CCC3)c1 | inactive | –
CSc1nc2ccc(S(=O)(=O)N3CCc4ccccc43)cc2s1 | inactive | –
C#CCOCCOCCOCCNc1nc(N2CCN(C(=O)Cn3cc(CCCCN)nn3)CC2)nc(N2CCN(C(=O)[C@H](CCCCN)n3cc(CCC(=O)O)nn3)CC2)n1 | inactive | –
CC(=O)c1cccc(CN2CCC(CO)(Cc3ccccc3)CC2)c1 | inactive | –
O=[N+]([O-])c1ccc(N2CCN(c3ccc(F)cc3)CC2)cn1 | inactive | –
CC(C)(CNC(=O)CNC(=O)C1CCCCC1)N1CCOCC1 | inactive | –
O=C(c1cc(COc2c(F)cccc2F)on1)N1CCSCC1 | inactive | –
O=C(CNc1ccc(F)cc1F)NC(=O)NCc1ccco1 | inactive | –
O=C(NCc1ccccc1)C(c1ccccc1)N(C(=O)c1csnn1)c1ccc(F)cc1 (stereo not given) | inactive | –
O=C(c1ccc(Oc2ccc(Cl)cc2)c([N+](=O)[O-])c1)N1CCCC1 | inactive | –

SMILES | Potency | activity change, negative = inhibition
CN(c1ccc(OCC(=O)O)cc1)S(=O)(=O)c1ccc2ccccc2c1 | inactive | –
COc1ccc([N+](=O)[O-])cc1N(CC(O)CN(CC(C)C)CC(C)C)S(=O)(=O)c1ccc(C)cc1 (stereo not given) | inactive | –
C#C[C@]1(O)CC[C@H]2[C@@H]3CCC4=CC(=O)CC[C@@H]4[C@H]3CC[C@@]21CC | 7.57 µM (active) | –
CCN(CC)CCNC(=O)c1cc(S(C)(=O)=O)ccc1OC | inactive | –
O=C(Nc1ccccc1-c1nnn(CC(=O)N2CCN(c3ccccc3)CC2)n1)c1cccs1 | 9.28 µM (active) | –
CN(C(=O)COC(=O)CCCc1c[nH]c2ccccc12)c1c(N)n(Cc2ccccc2)c(=O)[nH]c1=O | inactive | –
O=C(Nc1cccc(Cl)c1N1CCOCC1)c1cccnc1 | 9.28 µM (active) | –
CC(C)C[C@H](NC(=O)C1CCC(CNC(=O)[C@@H]2CCCN2C(=O)OC(C)(C)C)CC1)C(=O)O (stereo not given in full) | inactive | –
CC(C)(C)n1cnnc1Sc1ccc([N+](=O)[O-])cn1 | 1.65 µM (active) | –
Cc1c([N+](=O)[O-])c(N)nn1C | inactive | –
CCOC(=O)c1[nH]ncc1CN1CCCC(C(=O)c2ccc(OC)cc2C)C1 (stereo not given) | 8.28 µM (active) | –
Cc1ccc(-c2nc(CS(=O)CC(=O)NC3CCCC3)c(C)o2)cc1 (stereo not given) | 4.65 µM (active) | –
CCOC(=O)C1=C(N)N2C(=O)C(C)SC2=C(C(=O)OCC)C1c1cc(OC)c(OC)c(OC)c1 (stereo not given) | inactive | –
CCOC(=O)c1csc(NC(=O)c2ccc(S(=O)(=O)N3CCCC3)cc2)n1 | inactive | –
CCN(CC)CCCNC(=O)c1c(O)c2cc(F)cc3c2n(c1=O)C(C)CC3 (stereo not given) | inactive | –
CCN(CC)C(=O)c1ccc(O)c(OC)c1 | inactive | –
COc1cc(NC(=O)C2=CC(c3ccc(C)cc3)=NS(=O)(=O)N2C)cc(OC)c1OC | inactive | –
Cc1nc2ccc(C(=O)N3CCN(c4ccccc4)CC3)cc2s1 | inactive | –
O=C(c1ccccc1-c1ccccc1)N1CCOCC1 | inactive | –
COc1cc2c(cc1OC)C(c1ccccc1Br)NC(=O)C2 (stereo not given) | inactive | –
CN(c1ccccc1)S(=O)(=O)c1ccc(C(=O)NCCc2ccccc2)cc1 | inactive | –
Cc1ccc(S(=O)(=O)N2CCCCC2)cc1C(=O)N(C)CC(=O)Nc1cccc(F)c1 | inactive | –
Cc1cc(NC(=O)Nc2c[nH]c(=O)[nH]c2=O)ccc1Br | inactive | –
COc1cccc(NC(=O)N2CCC(NC(=O)C(Cc3cccc(C)c3)NC(C)=O)CC2)c1 (stereo not given) | inactive | –
Cc1c(NC(=O)Nc2cccc([N+](=O)[O-])c2)c(=O)n(-c2ccccc2)n1C | 3.7 µM (active) | –
CCN1C(=NCC(C)C)N[C@@H](CCc2ccccc2)[C@H](C(=O)NCC(C)C)[C@H]1C | inactive | –
Cc1c(C)c(C)c(S(=O)(=O)N2CCC3(CC2)OCCO3)c(C)c1C | inactive | –

SMILES | Potency | activity change, negative = inhibition
CCOCCCNC(=O)c1cn(CC(C)C)c(=O)c2c1c1ccccc1n2C | inactive | –
CCOC(=O)c1cc2ccccc2n1CC(=O)c1ccccc1 | inactive | –
N#Cc1ccc(OCC(=O)NC(=O)NC2CCS(=O)(=O)C2)cc1 (stereo not given) | inactive | –
O=C(CN(c1cccc(Cl)c1)S(=O)(=O)c1ccccc1)NN=C1CCCC1 | inactive | –
Cc1ccc(NC(=O)Cn2c(C)csc2=O)cc1 | inactive | –
Cc1nn(C)c(C)c1NS(=O)(=O)c1ccc(OC(F)(F)F)cc1 | inactive | –
COc1ccccc1C(CNC(=O)c1cccc(S(=O)(=O)Nc2ccc(F)cc2)c1)N(C)C (stereo not given) | 8.28 µM (active) | –
COc1ccc(C(=O)Oc2ccc(-c3nnco3)cc2)cc1S(=O)(=O)N1CCOCC1 | inactive | –
CCOC(=O)CC1COCCN1C(=O)c1cc(COc2ccc(F)c(F)c2)on1 (stereo not given) | inactive | –
CCCCCCn1cc(C(=O)O)c(=O)c2cc(F)c(N3CCCCC3)cc21 | inactive | –
CCOc1ccc(-n2c(SCC(N)=O)nnc2-c2ccco2)cc1 | 3.7 µM (active) | –
CCCc1cc(=O)oc2c(C)c(OCC(=O)NCc3ccccn3)ccc12 | inactive | –
COC(=O)c1sc(SC)c(S(=O)(=O)C(C)C)c1N/N=C(\C#N)S(=O)(=O)c1ccccn1 | inactive | –
Cc1ccc(-c2csc(N3CCN(c4cc5c(cc4Cl)nc(-c4ccncc4)n5CCOCCO)CC3)n2)cc1 | 5.86 µM (active) | –
Cc1ccn(CCC(=O)N2c3ccccc3CC2C)n1 (stereo not given) | inactive | –
COc1ccc(C2CC(c3ccc([N+](=O)[O-])cc3)=NN2C(C)=O)cc1 (stereo not given) | inactive | –
CCCn1c(=O)c(C(=O)Nc2cc(C)ccn2)c(O)c2ccccc21 | inactive | –
COc1ccccc1CCNS(=O)(=O)c1cn(C)nc1C | inactive | –
NC(=O)N1CCCC1C(=O)Nc1ccc(Cl)c(Cl)c1 (stereo not given) | inactive | –
CCNC(=O)N1CCN(S(=O)(=O)c2ccc3c(c2)OCCCO3)CC1 | inactive | –
CCCCCC(O)(CCN1CCCCC1)c1ccccc1 (stereo not given) | inactive | –
O=C(c1ccc(Cl)cc1)c1ccc(OCC(O)CN2CCCCC2)cc1 (stereo not given) | 2.33 µM (active) | –
O=C(c1ccccc1)c1ccc(OCC(O)CN2CCCC2)cc1 (stereo not given) | inactive | –
NNC(=O)c1ccc(COCC(F)(F)C(F)F)cc1 | inactive | –

— PubChem BioAssay AID504834 (National Center for Advancing Translational Sciences (NCATS), 2011)
